This passage reports binding signal results from doi:10.1101/2024.03.05.583629.

The target in the assay is pT7_6His-AlfaTag-HOXD13 (human, UniProt P35453 263-343). The assay can be described thus: PADIT-seq. The following applies: dsDNA, one strand shown.
Sequence of pT7_6His-AlfaTag-HOXD13 (P35453 263-343): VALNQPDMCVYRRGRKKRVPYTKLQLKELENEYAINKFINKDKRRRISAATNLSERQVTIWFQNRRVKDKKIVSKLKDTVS
“CTCGAGGATATCAAGATCTGGCCTCGGCGCATGGGCGGGAACCTCTAGCTAGCCGACTCACTATAGGGATAATCGCCCTGAGCAAAGACC”: the binding signal is -0.757 ± 0.112 log2FC. For “CTCGAGGATATCAAGATCTGGCCTCGGCAAATGGGCGGGAACCTCTAGCTAGCCGACTCACTATAGGGATAATCGCCCTGAGCAAAGACC” the value was -0.536 ± 0.104 log2FC; for “CTCGAGGATATCAAGATCTGGCCTCGGCTGTTGGGCGGGAACCTCTAGCTAGCCGACTCACTATAGGGATAATCGCCCTGAGCAAAGACC”, -1.03 ± 0.1 log2FC; for “CTCGAGGATATCAAGATCTGGCCTCGGCACGCTAAAAGGAACCTCTAGCTAGCCGACTCACTATAGGGATAATCGCCCTGAGCAAAGACC”, -0.127 ± 0.102 log2FC.

Take “CTCGAGGATATCAAGATCTGGCCTCGGCATTTTAATCGGAACCTCTAGCTAGCCGACTCACTATAGGGATAATCGCCCTGAGCAAAGACC”: the binding signal was found to be 1.1 ± 0.0894 log2FC.

For the sequence “CTCGAGGATATCAAGATCTGGCCTCGGCGCGTGGTATGGAACCTCTAGCTAGCCGACTCACTATAGGGATAATCGCCCTGAGCAAAGACC”, the binding signal is -1.06 ± 0.113 log2FC. For “CTCGAGGATATCAAGATCTGGCCTCGGCGTTTTATTGGGAACCTCTAGCTAGCCGACTCACTATAGGGATAATCGCCCTGAGCAAAGACC” the value was 3.37 ± 0.0853 log2FC; for “CTCGAGGATATCAAGATCTGGCCTCGGCGCGTGGAATGGAACCTCTAGCTAGCCGACTCACTATAGGGATAATCGCCCTGAGCAAAGACC”, -0.959 ± 0.133 log2FC; for “CTCGAGGATATCAAGATCTGGCCTCGGCCGCCCACTTGGAACCTCTAGCTAGCCGACTCACTATAGGGATAATCGCCCTGAGCAAAGACC”, -0.908 ± 0.133 log2FC.

As to “CTCGAGGATATCAAGATCTGGCCTCGGCCGCCACCGCGGAACCTCTAGCTAGCCGACTCACTATAGGGATAATCGCCCTGAGCAAAGACC”, the binding signal was -0.959 ± 0.127 log2FC. For “CTCGAGGATATCAAGATCTGGCCTCGGCCTTTTAAGGGGAACCTCTAGCTAGCCGACTCACTATAGGGATAATCGCCCTGAGCAAAGACC” the value was 1.67 ± 0.0786 log2FC; for “CTCGAGGATATCAAGATCTGGCCTCGGCCAGATAAAAGGAACCTCTAGCTAGCCGACTCACTATAGGGATAATCGCCCTGAGCAAAGACC”, 0.383 ± 0.117 log2FC. For “CTCGAGGATATCAAGATCTGGCCTCGGCAAATTAAAAGGAACCTCTAGCTAGCCGACTCACTATAGGGATAATCGCCCTGAGCAAAGACC” the value was 2.15 ± 0.08 log2FC; for “CTCGAGGATATCAAGATCTGGCCTCGGCATTTTACAGGGAACCTCTAGCTAGCCGACTCACTATAGGGATAATCGCCCTGAGCAAAGACC”, 3.08 ± 0.0772 log2FC; for “CTCGAGGATATCAAGATCTGGCCTCGGCGGGATAAAAGGAACCTCTAGCTAGCCGACTCACTATAGGGATAATCGCCCTGAGCAAAGACC”, 0.241 ± 0.0798 log2FC. In the case of “CTCGAGGATATCAAGATCTGGCCTCGGCCGCTTGCGCGGAACCTCTAGCTAGCCGACTCACTATAGGGATAATCGCCCTGAGCAAAGACC”, the binding signal is -0.985 ± 0.131 log2FC. Consider “CTCGAGGATATCAAGATCTGGCCTCGGCCTTTTATGCGGAACCTCTAGCTAGCCGACTCACTATAGGGATAATCGCCCTGAGCAAAGACC”, for which the binding signal was determined as 1.88 ± 0.0756 log2FC.

Take “CTCGAGGATATCAAGATCTGGCCTCGGCGCGTGGGGTGGAACCTCTAGCTAGCCGACTCACTATAGGGATAATCGCCCTGAGCAAAGACC”: the binding signal is -1.1 ± 0.157 log2FC. For “CTCGAGGATATCAAGATCTGGCCTCGGCTTGTGGGCGGGAACCTCTAGCTAGCCGACTCACTATAGGGATAATCGCCCTGAGCAAAGACC” the value was -0.943 ± 0.108 log2FC.

Turning to “CTCGAGGATATCAAGATCTGGCCTCGGCGACCCACGCGGAACCTCTAGCTAGCCGACTCACTATAGGGATAATCGCCCTGAGCAAAGACC”, the binding signal is -1.05 ± 0.109 log2FC.

Sequence “CTCGAGGATATCAAGATCTGGCCTCGGCTAATGGGCGGGAACCTCTAGCTAGCCGACTCACTATAGGGATAATCGCCCTGAGCAAAGACC” showed a binding signal of 0.254 ± 0.0964 log2FC. For “CTCGAGGATATCAAGATCTGGCCTCGGCATCCTAAAAGGAACCTCTAGCTAGCCGACTCACTATAGGGATAATCGCCCTGAGCAAAGACC” the value was 0.337 ± 0.103 log2FC; for “CTCGAGGATATCAAGATCTGGCCTCGGCGTCATAAAAGGAACCTCTAGCTAGCCGACTCACTATAGGGATAATCGCCCTGAGCAAAGACC”, 2.72 ± 0.0783 log2FC.

“CTCGAGGATATCAAGATCTGGCCTCGGCCTTTTACGCGGAACCTCTAGCTAGCCGACTCACTATAGGGATAATCGCCCTGAGCAAAGACC”: the binding signal was 1.9 ± 0.0733 log2FC.

With “CTCGAGGATATCAAGATCTGGCCTCGGCGTTTTAACAGGAACCTCTAGCTAGCCGACTCACTATAGGGATAATCGCCCTGAGCAAAGACC”, the binding signal was determined as 1.92 ± 0.0739 log2FC. The figure for “CTCGAGGATATCAAGATCTGGCCTCGGCTTTTTAGAGGGAACCTCTAGCTAGCCGACTCACTATAGGGATAATCGCCCTGAGCAAAGACC” is 1.39 ± 0.106 log2FC.
